Measurements published in PubChem BioAssay (NCATS).
Results filed as inconclusive are left out. Activity calls are given as the source filed them. The call rests on the fitted dose curve; in most records, active means well fitted inhibition curve with a large enough effect; inconclusive means small, poorly fitted or top-dose-only effect; inactive means flat fitted curve, though single readings scatter.

system: TAB113; assay: qHTS profiling for inhibitors of Plasmodium falciparum proliferation (AID 504749); further: nearly all actives have a fitted effect of over 60% in size;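 on activity, negative = inhibition: 0% = DMSO vehicle and full inhibition = artemisinin control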; settings: P. falciparum in erythrocytes, SYBR Green DNA, 72 h; series mostly up to 28.7 µM; activity, negative = inhibition: at the top concentration
Procedure, shortened: (§1)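 Infected RBCs, 0.3% parasitemia/2.5% Hct final; cpd 72 h, 37 C, 5% CO2; lysis buffer with saponin/triton/SYBR Green I, o/n RT dark; FI 485/535; norm. to artemisinin (0.29 uM) and DMSO.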
Potency means the concentration at half of the fitted maximal effect.

Structure (SMILES)	activity, negative = inhibition
CCN(Cc1ccncc1)C(=O)C(CO)c1ccccc1 (stereo not given)	2.97% (inactive)
NC(=O)c1cn(Cc2c(F)cccc2F)nn1	5.24% (inactive)
CCCCCN(CCCCC)C(=O)C(CCC(=O)O)NC(=O)c1ccc(Cl)c(Cl)c1 (stereo not given)	8.57% (inactive)
O=C1CC2(CCCC2)CC(=O)N1CCCCN1CCN(c2ncccn2)CC1	-3.2% (inactive)
NC(Cc1ccc(Cl)cc1)C(=O)O (stereo not given)	5.04% (inactive)
CCCN(CCC)CCc1cccc2c1CC(=O)N2	4.88% (inactive)
O=C(O)CN(CCOCCOCCN(CC(=O)O)CC(=O)O)CC(=O)O	-5.09% (inactive)
CCN(CC)CCNC(=O)c1ccc(NC(C)=O)cc1	0.163% (inactive)
O=C(O)CCCCCCCC(=O)O	4.35% (inactive)
CC(=O)OCC1=C(C(=O)O)N2C(=O)[C@@H](NC(=O)Cc3cccs3)[C@H]2SC1	14.3% (inactive)
CNC1(C)C2CCC(C2)C1(C)C (stereo not given)	4.16% (inactive)
Cc1scc2c1N(C(=O)CN1CCN(C)CC1)c1ccccc1NC2=O	-10.6% (inactive)
CCCOc1ccccc1-c1nc2n[nH]nc2c(=O)[nH]1	-19.4% (inactive)
CC(C)NNC(=O)c1ccncc1	-2.75% (inactive)
Nc1c2c(nc3ccccc13)CCCC2O (stereo not given)	7.49% (inactive)
NC(=O)c1ncn([C@@H]2O[C@H](CO)[C@@H](O)[C@H]2O)c1O	16.8% (inactive)
Cc1nc2c([nH]1)c(=O)n(C)c(=O)n2Cc1ccco1	-3.28% (inactive)
Cc1cc(C)c(/C=C2\C(=O)Nc3ccccc32)[nH]1	5.5% (inactive)
CCn1cc(C(=O)O)c(=O)c2cc3c(cc21)OCO3	-11.1% (inactive)
CC(=O)Nc1nnc(S(N)(=O)=O)s1	3.08% (inactive)
NC(=Nc1ccccc1)Nc1ccccc1	-11% (inactive)
FC(F)(F)c1ccccc1-n1ccnc1	14.9% (inactive)
CCCCOCCOCCOCc1cc2c(cc1CCC)OCO2	4.26% (inactive)
CCN1CCc2nc(N)oc2CC1	10.3% (inactive)
O=C(CCNNC(=O)c1ccncc1)NCc1ccccc1	10.4% (inactive)
C[N+](C)(C)CCOC(=O)CCC(=O)OCC[N+](C)(C)C	4.43% (inactive)
CN(C)CCOC(=O)COc1ccc(Cl)cc1	0.793% [at 12.8 µM] (inactive)
NC/C=C/C(=O)O	8.42% (inactive)
CCN(CC)CC(=O)Nc1c(C)cccc1C	4.77% (inactive)
CCN1CCC[C@H]1CNC(=O)c1c(O)c(Cl)cc(Cl)c1OC	3.9% (inactive)

system: TAB165; assay: as above; settings: P. falciparum in erythrocytes, SYBR Green DNA, 72 h; series mostly up to 28.7 µM; activity, negative = inhibition: at the top concentration
Procedure, shortened: as §1

Structure (SMILES)	activity, negative = inhibition
CCN(Cc1ccncc1)C(=O)C(CO)c1ccccc1 (stereo not given)	4.66% (inactive)
NC(=O)c1cn(Cc2c(F)cccc2F)nn1	13.9% (inactive)
CCCCCN(CCCCC)C(=O)C(CCC(=O)O)NC(=O)c1ccc(Cl)c(Cl)c1 (stereo not given)	3.11% (inactive)
O=C1CC2(CCCC2)CC(=O)N1CCCCN1CCN(c2ncccn2)CC1	-1.02% (inactive)
NC(Cc1ccc(Cl)cc1)C(=O)O (stereo not given)	10.6% (inactive)
CCCN(CCC)CCc1cccc2c1CC(=O)N2	0.345% (inactive)
O=C(O)CN(CCOCCOCCN(CC(=O)O)CC(=O)O)CC(=O)O	2.54% (inactive)
CCN(CC)CCNC(=O)c1ccc(NC(C)=O)cc1	3.59% (inactive)
O=C(O)CCCCCCCC(=O)O	24.4% (inactive)
CC(=O)OCC1=C(C(=O)O)N2C(=O)[C@@H](NC(=O)Cc3cccs3)[C@H]2SC1	4.28% (inactive)
CNC1(C)C2CCC(C2)C1(C)C (stereo not given)	0.884% (inactive)
CCCOc1ccccc1-c1nc2n[nH]nc2c(=O)[nH]1	-9.6% (inactive)
CC(C)NNC(=O)c1ccncc1	-12.5% (inactive)
Nc1c2c(nc3ccccc13)CCCC2O (stereo not given)	4.13% (inactive)
NC(=O)c1ncn([C@@H]2O[C@H](CO)[C@@H](O)[C@H]2O)c1O	9.88% (inactive)
Cc1nc2c([nH]1)c(=O)n(C)c(=O)n2Cc1ccco1	-0.166% (inactive)
Cc1cc(C)c(/C=C2\C(=O)Nc3ccccc32)[nH]1	6.86% (inactive)
CCn1cc(C(=O)O)c(=O)c2cc3c(cc21)OCO3	4.95% (inactive)
CC(=O)Nc1nnc(S(N)(=O)=O)s1	-1.2% (inactive)
NC(=Nc1ccccc1)Nc1ccccc1	-23% (inactive)
FC(F)(F)c1ccccc1-n1ccnc1	7.23% (inactive)
CCCCOCCOCCOCc1cc2c(cc1CCC)OCO2	2.84% (inactive)
CCN1CCc2nc(N)oc2CC1	2.93% (inactive)
O=C(CCNNC(=O)c1ccncc1)NCc1ccccc1	3.12% (inactive)
C[N+](C)(C)CCOC(=O)CCC(=O)OCC[N+](C)(C)C	12.9% (inactive)
CN(C)CCOC(=O)COc1ccc(Cl)cc1	22.7% [at 12.8 µM] (inactive)
NC/C=C/C(=O)O	7.63% (inactive)
CCN(CC)CC(=O)Nc1c(C)cccc1C	17% (inactive)
CCN1CCC[C@H]1CNC(=O)c1c(O)c(Cl)cc(Cl)c1OC	-0.153% (inactive)

system: W2; assay: as above; settings: P. falciparum in erythrocytes, SYBR Green DNA, 72 h; series mostly up to 28.7 µM; activity, negative = inhibition: at the top concentration
Procedure, shortened: as §1

Structure (SMILES)	activity, negative = inhibition	Potency
CCN(Cc1ccncc1)C(=O)C(CO)c1ccccc1 (stereo not given)	-2.51% (inactive)	
NC(=O)c1cn(Cc2c(F)cccc2F)nn1	14.2% (inactive)	
CCCCCN(CCCCC)C(=O)C(CCC(=O)O)NC(=O)c1ccc(Cl)c(Cl)c1 (stereo not given)	-4.33% (inactive)	
NC(Cc1ccc(Cl)cc1)C(=O)O (stereo not given)	4% (inactive)	
CCCN(CCC)CCc1cccc2c1CC(=O)N2	3.88% (inactive)	
O=C(O)CN(CCOCCOCCN(CC(=O)O)CC(=O)O)CC(=O)O	5.05% (inactive)	
CCN(CC)CCNC(=O)c1ccc(NC(C)=O)cc1	8.78% (inactive)	
O=C(O)CCCCCCCC(=O)O	0.678% (inactive)	
CC(=O)OCC1=C(C(=O)O)N2C(=O)[C@@H](NC(=O)Cc3cccs3)[C@H]2SC1	1.94% (inactive)	
Cc1scc2c1N(C(=O)CN1CCN(C)CC1)c1ccccc1NC2=O	-28.4% (inactive)	
CC(C)NNC(=O)c1ccncc1	13.3% (inactive)	
Nc1c2c(nc3ccccc13)CCCC2O (stereo not given)	-10.1% (inactive)	
NC(=O)c1ncn([C@@H]2O[C@H](CO)[C@@H](O)[C@H]2O)c1O	0.994% (inactive)	
Cc1nc2c([nH]1)c(=O)n(C)c(=O)n2Cc1ccco1	-13.7% (inactive)	
Cc1cc(C)c(/C=C2\C(=O)Nc3ccccc32)[nH]1	-29.6% (inactive)	
CCn1cc(C(=O)O)c(=O)c2cc3c(cc21)OCO3	-1.08% (inactive)	
CC(=O)Nc1nnc(S(N)(=O)=O)s1	12.4% (inactive)	
NC(=Nc1ccccc1)Nc1ccccc1		9.53 µM (active)
FC(F)(F)c1ccccc1-n1ccnc1	5.74% (inactive)	
CCCCOCCOCCOCc1cc2c(cc1CCC)OCO2	4.36% (inactive)	
CCN1CCc2nc(N)oc2CC1	15.1% (inactive)	
C[N+](C)(C)CCOC(=O)CCC(=O)OCC[N+](C)(C)C	-3.99% (inactive)	
CN(C)CCOC(=O)COc1ccc(Cl)cc1	9.25% [at 12.8 µM] (inactive)	
NC/C=C/C(=O)O	11.1% (inactive)	
CCN(CC)CC(=O)Nc1c(C)cccc1C	-0.717% (inactive)	
CCN1CCC[C@H]1CNC(=O)c1c(O)c(Cl)cc(Cl)c1OC	-3.41% (inactive)	
